# Measured values as given in PubChem BioAssay (NCATS).
# “And” between values parts separate entries of the source, which are not always exact repeats. Equal entries are not always repeated. Results filed as inconclusive are left out. The source made the active and inactive calls. The call rests on the fitted dose curve; in most records, active means well fitted cell-killing curve with a large enough effect; inconclusive means small, poorly fitted or top-dose-only effect, or effect the other way; inactive means no such curve, though single readings can be large or run the other way.
# Assay: Viability qHTS for spleen associated tyrosine kinase inhibitor (SYKi) naive MV4-11 cells (AID 1963823); further: nearly all actives have a fitted effect of over 40% in size
# Conditions: MV4-11 AML viability, CellTiter-Glo luminescence, 72 h; series mostly up to 45 µM; viability (% of control): at the top concentration
# From the text: Department of Medicine, Hematology/Oncology
# University Hospital Frankfurt, Germany.
# Trials have shown promising clinical activity of the selective SYK inhibitor entospletinib in patients with high expressing HOXA9/MEIS1 acute leukemias. As the development of resistance mechanisms is a common problem in the use of targeted drugs, we performed a chemical library screen to identify drug sensitivities in SYK inhibitor resistant AML cells. […] Glucocorticoids are potent immunosuppressants which work in part by inhibiting the transcription of cytokine genes.
# Described herein is a viability screen to look for activity in the SYK inhibitor naive cell line against four NCATS compound libraries (MIPE 5.0, NPC, NPACT, and Kinase) totaling 11372 compounds. Active hits were reacquired for confirmation and further secondary assay testing.
# SEQUENCE No. (e.g., 1, 2, 3, etc.); […] (e.g., Cells, Incubation, Reagent, etc.); VALUE; DESCRIPTION.
# 1; Media; 2uL; white, solid-bottom Corning assay plate.
# 2; Compounds; 23nL; Echo acoustic dispenser.
# 3; Cell; 5uL; 500 cells per well.
# 4: Incubation; 72hr; 37 C, 5% CO2, 95% humidity.
# 5; Reagent; 3uL; CellTiter-Glo reagent (Promega).
# 6; Incubation; 10min; room temperature.
# 7; Detection; Luminescence; ViewLux plate reader (PerkinElmer).
# NOTES (numbers refer to Sequence numbers above
# 1. Quantitative high-throughput screening (qHTS) of small molecule compounds was conducted on naive SYKi MV4-11 cell line.
# 2. Twenty-three nanoliter of small molecule compounds were added to each assay plates using the Echo acoustic dispenser (Beckman Coulter).
# 3. Cells were seeded into the assay plates at a final density of 500 cells in 5uL of media per well using the Multi-drop Combi dispenser.
# 4. Plates were covered with stainless steel gasketed lids and incubated for 72 hours at standard cell culture conditions.
# 5. Viability was assessed by adding 3uL of CellTiter-Glo detection reagent (Promega).
# 6. Plates were covered with gasket lids and incubated for 10 minutes at room temperature.
# 7. Luminescence was measured on a ViewLux plate reader (PerkinElmer).
# Potency means the concentration at half of the fitted maximal effect.
Structure (SMILES),Potency,viability (% of control)
C=C1[C@@H](C)[C@H]2[C@H](Cc3ccccc3)NC(=O)[C@]23[C@H](OC(C)=O)/C=C/[C@](C)(O)C(=O)[C@@H](C)C/C=C/[C@H]3[C@@H]1O,1.46 µM (active),–
CNC(C)(C)Cc1ccccc1,–,102% (inactive)
Nc1ccc(Cl)cc1,–,83.7% [at 91.9 µM] (inactive)
O=C(O)c1ccnc2cc(C(OCCN3CCCCC3)c3ccccc3Cl)[nH]c12 (stereo not given),–,88.4% (inactive)
Cc1ncc(CNC(=O)N(CCCl)N=O)c(N)n1,–,103% (inactive)
COC1CC(O[C@H]2CC[C@]3(C=O)C4CC[C@]5(C)[C@@H](C6=CC(=O)OC6)CC[C@]5(O)[C@@H]4CC[C@]3(O)C2)OC(C)C1O[C@@H]1O[C@H](CO)[C@@H](O)[C@H](O)[C@H]1O (stereo not given in full),0.0862 µM (active),–
CCC(=O)O[C@@H]1C=C2CCC3C(CCC4(C)C3CC[C@@H]4OC(=O)CC)C2CC1 (stereo not given in full),–,65.2% (inactive)
c1ccc(C2CC2)c(OCC2=NCCN2)c1,–,73.3% (inactive)
CCCN1CCO[C@@H]2c3cc(O)ccc3OC[C@H]21,–,75.9% (inactive)
CN(C)c1cc2c(cc1Sc1nc3c(N)nccc3n1CCNCC(C)(C)C)OCO2,0.186 µM (active),–
S=C(NC1CCCCC1)N1CCC(c2cnc[nH]2)CC1,–,74.1% (inactive)
CN1CCN(c2ccc([N+](=O)[O-])c3no[n+]([O-])c23)CC1,8.33 µM (active),–
CCc1[nH]c2ccc(OC)cc2c1CCN(C)C,10.3 µM (active),–
O=C(O)c1cc(Oc2ccc(C(F)(F)F)cc2Cl)ccc1[N+](=O)[O-],–,64.4% (inactive)
C=CC(C)(O)CC/C=C(\C)C(=O)O[C@H]1[C@H](O)[C@@H](CO)O[C@@H](OC(=O)[C@]23CCC(C)(C)CC2C2=CCC4[C@@]5(C)CC[C@H](O[C@@H]6O[C@H](CO[C@@H]7OC[C@H](O)[C@H](O)[C@H]7O[C@@H]7OC[C@@H](O)[C@H](O)[C@H]7O)[C@@H](O)[C@H](O)[C@H]6O)C(C)(C)C5CC[C@@]4(C)[C@]2(C)CC3)[C@@H]1OC1OC(C)C(O[C@@H]2OC[C@@H](O)[C@H](O[C@@H]3OC[C@@H](O)[C@H](O)[C@H]3O)[C@H]2O)C(O)C1O (stereo not given in full),–,65.2% [at 9.25 µM] (inactive)
Clc1ccc(N2C[C@H]3CC[C@@H](C2)N3)nn1,–,115% (inactive)
COCC(C(=O)OC1CC2CCC(C1)N2C)c1ccccc1 (stereo not given),–,108% (inactive)
COC1CC(OC2CCC3(C)C(=CCC4C3CCC3(C)C(C(C)OC5OC(COC6OC(CO)C(O)C(O)C6O)C(O)C(O)C5O)CCC43O)C2)OC(C)C1OC1OC(C)C(O)C(OC)C1O (stereo not given),–,91.8% [at 9.25 µM] (inactive)
CO[C@H]1[C@@H](O)[C@@H](C)O[C@@H](O[C@@H]2C=C3C(OC(C)=O)CC4(O)C(CC[C@]5(C)[C@@H](C6=CC(=O)OC6)CC[C@]45O)[C@@]3(C)CC2)[C@@H]1O (stereo not given in full),0.0685 µM (active),–
CC(=O)OC1(c2ccccc2)CCN(CCc2ccccc2)CC1,39.3 µM (active),–

Structure (SMILES),Potency,viability (% of control)
O=C1c2ccccc2C(=O)C1C(=O)C(c1ccccc1)c1ccccc1,–,92% (inactive)
Clc1ccc([C@]23CNC[C@H]2C3)cc1Cl,–,70.8% (inactive)
CN1CCCC1CCOC(c1cc2nccc(C(=O)O)c2[nH]1)c1ccccc1Cl (stereo not given),–,119% (inactive)
Cc1c(Cl)cccc1S(=O)(=O)Nc1nc(CC(=O)N2CCN(C)CC2)cs1,–,63.5% (inactive)
O=c1[nH]c2cc(Cl)ccc2n1C1CCNCC1,–,77.1% (inactive)
CCCC[N+]1(C)[C@@H]2CC(OC(=O)[C@H](CO)c3ccccc3)C[C@H]1[C@@H]1O[C@@H]12 (stereo not given in full),–,74.3% (inactive)
COC(=O)C12C(=O)C(C)(O)C(=O)C1(C)C(C)=CC1C34CCC(OC3=O)C(C)(CO)C4CCC12C (stereo not given),–,77.7% [at 17.3 µM] (inactive)
COc1ccc(C(=O)N2CCCC2=O)cc1,inactive,–
CCOP(=S)(OCC)Oc1ccc2c(C)c(Cl)c(=O)oc2c1,–,64.3% (inactive)
CN1CCCCC1Cn1cc(C(=O)c2cc([N+](=O)[O-])ccc2I)c2ccccc21 (stereo not given),14.6 µM (active),–
CC(=O)Nc1ccc(OC[C@](C)(O)C(=O)Nc2ccc([N+](=O)[O-])c(C(F)(F)F)c2)cc1,16.6 µM (active),–
CC(=O)NC1CCSC1=O (stereo not given),–,73.1% (inactive)
Cc1ccc([N+](=O)[O-])[c]2c1[O][Hg]2,0.0944 µM (active),–
CN1C[C@@H]2CN(c3ccc(-c4ccccc4)nn3)C[C@@H]2C1,–,61.5% (inactive)
COP(=S)(OC)Oc1ccc(SC)c(C)c1,–,86.5% (inactive)
O=c1[nH]c2ccccc2n1C1CCN(Cc2ccc(-c3[nH]c4cc5ncnc5cc4nc3-c3ccccc3)cc2)CC1,14.8 µM (active),–
CC[C@@H]1C[C@H]2CC[C@H](O2)[C@H](C)C(=O)O[C@@H](C)C[C@@H]2CC[C@@H](O2)[C@@H](C)C(=O)O[C@H](CC)C[C@H]2CC[C@H](O2)[C@H](C)C(=O)O[C@@H](C)C[C@@H]2CC[C@@H](O2)[C@@H](C)C(=O)O1,0.0306 µM (active),–
COC1=CC(=O)O[C@@H](/C=C/c2ccccc2)C1,–,78.1% (inactive)
C=C1C[C@@H]2[C@H](CC[C@]3(C)C(=O)CC[C@@H]23)[C@@]2(C)C=CC(=O)C=C12,9.44 µM (active) and 14.8 µM (active),–
COC(=O)C1(C)CCC(O)C2(C)c3cc(O)c(C(C)C)cc3C(O)C(OC(C)=O)C12 (stereo not given),–,87.3% [at 17.3 µM] (inactive)
